15-hLO inh: 15-hLO (ALOX15) enzyme inhibition | Potency, µM (series often up to 57.1 µM), for inactives: at the highest dose activity change, negative = inhibition, most hits filed as inhibitors | purified 15hLO-1, xylenol orange hydroperoxide absorbance | AID 887 | P16050 | 74,000 tested, 1.4% active; also: nearly all actives have a fitted effect of over 55% in size
Target sequence (P16050 whole entry, looked up): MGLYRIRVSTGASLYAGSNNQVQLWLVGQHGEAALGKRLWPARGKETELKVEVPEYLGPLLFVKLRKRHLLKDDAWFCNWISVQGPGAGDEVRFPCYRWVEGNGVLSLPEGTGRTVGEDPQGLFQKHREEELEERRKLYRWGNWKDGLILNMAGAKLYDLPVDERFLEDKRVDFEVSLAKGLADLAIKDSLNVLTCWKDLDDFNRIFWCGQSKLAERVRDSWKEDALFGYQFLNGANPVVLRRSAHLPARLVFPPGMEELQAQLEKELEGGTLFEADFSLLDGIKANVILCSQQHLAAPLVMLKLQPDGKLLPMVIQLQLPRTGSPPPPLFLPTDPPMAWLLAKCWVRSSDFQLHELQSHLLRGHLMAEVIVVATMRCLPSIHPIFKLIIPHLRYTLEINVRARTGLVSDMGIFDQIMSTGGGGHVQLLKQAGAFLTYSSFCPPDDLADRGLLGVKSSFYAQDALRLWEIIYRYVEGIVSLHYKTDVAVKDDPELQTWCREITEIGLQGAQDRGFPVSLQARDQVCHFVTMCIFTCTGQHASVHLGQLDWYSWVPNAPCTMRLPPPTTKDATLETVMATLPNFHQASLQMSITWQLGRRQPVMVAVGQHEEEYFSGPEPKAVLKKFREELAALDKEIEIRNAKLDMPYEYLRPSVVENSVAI
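Quantitative HTS in 25 mM Hepes pH 7.5 containing 0.01% Triton X-100: human 15hLO-1 at 40 nM, arachidonic acid at 50 uM, 6 min turnover. Product quantified via ferrous oxidation/xylenol orange, 573:405 nm absorbance ratio.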
Tau fil binding: binders of human tau filaments | AID 596 | 71,000 tested, 2% active | Potency, µM (top dose mostly 57.1 µM), inactives show at the top dose activity change, negative = inhibition | P10636 | recombinant tau filaments, thioflavin S fluorescence, 15 h; filaments grown with octadecylsulfate alongside compound;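 also: actives lower thioflavin S fluorescence by blocking filaments or displacing dye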
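Thioflavine S fluorescence (ex 450, em 510 nm) reports filaments formed from 1 uM human tau plus 30 uM ODS over 15 h at 37 C (10 mM HEPES pH 7.4, 100 mM NaCl, 5 mM DTT); compounds displacing dye or blocking filaments lower signal.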
ERK AVP inh: blocks ERK signaling stimulated by vasopressin. Potency, µM (highest dose often 57.5 µM), for the others: at the top dose activity, negative = inhibition, actives largely listed as inhibitors. 72,000 tested, 0.99% active. AID 995. HEK293-V1b, vasopressin-stimulated pERK AlphaScreen; also: nearly all actives have a fitted effect of over 55% in size
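HEK293 cells stably expressing V1b receptor, preincubated 30 min at 37 °C with compound, then stimulated 5 min with 25 nM vasopressin. Phospho-ERK by AlphaScreen SureFire after 5 h RT; normalized to DMSO and vasopressin; AC50 by Hill fit.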
Bst PK mod: modulators of Bacillus stearothermophilus pyruvate kinase | Potency, µM | purified pyruvate kinase, luminescence ATP production; ribose 5-phosphate activator present at AC10 | 51,000 tested, 1.2% active; in the data active = potency below about 11 µM; inconclusive = mostly about 12 µM to 25 µM;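 the screen sought inhibitors and activators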;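 also: scaled between full activation by ribose 5 phosphate and full inhibition by luteolin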
Hsp90 Hop PPI: changes Hsp90-Hop TPR2A binding signal, up or down | Potency, µM (titrated, usually from 57 µM), without a hit: at the top dose activity change, negative = inhibition | AlphaScreen TPR2A-His6 binding biotin-Hsp90 C-terminal peptide | 71,000 tested, 0.44% active; active = well fitted curve in either direction with a large enough effect; inconclusive = small, poorly fitted or top-dose-only effect, or another doubt
FLuc inh: blocks Photinus pyralis firefly luciferase activity. purified firefly luciferase, luminescence, 8 min. P08659. 72,000 tested, 2.2% active. Potency, µM (series often up to 57.1 µM), for the others: at the top dose activity change, negative = inhibition, actives largely listed as inhibitors. AID 411; also: nearly all actives have a fitted effect of over 40% in size
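Here, luciferase activity is measured as luminescence following an 8 min room-temperature reaction at 10 uM ATP, pH 7.2. Every library sample is titrated.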
* = called active by the depositor; i = inactive; ? = inconclusive; . = no result given; ! = not active in a repeat; [ ] = another dose, or the depositor's remark. Most compounds without a hit are left out; they make up all but 6.1% or so of the library. Unless noted, calls follow the shape of the dose curve; as a rule, active = well fitted curve in the direction sought with a large enough effect; inconclusive = small, poorly fitted or top-dose-only effect, or another doubt; inactive = no such curve, though single readings can be large; an effect the other way counts as inactive or inconclusive. Unless noted, % is scaled to controls: 0 for no effect and ±100 for the full control effect; potency is read from the fitted curve at half-maximal effect.

SMILES | 15-hLO inh | Tau fil binding | ERK AVP inh | Bst PK mod | Hsp90 Hop PPI | FLuc inh
COc1ccc(Cl)cc1N=Nc1ncc[nH]1 | -15%[25.6 µM] | 40µM* | ? | . | -9% | 0%
N#CCCn1c(=O)cnc2cnc(N3CCNCC3)nc21 | 13% | -7% | -6% | . | -4% | 0%[11.4 µM]
CC[C@@H]1OC(=O)[C@@H](C)[C@H](O[C@@H]2C[C@@](C)(OC)[C@@H](O)[C@H](C)O2)[C@H](C)[C@H](O[C@@H]2O[C@@H](C)C[C@@H](N(C)C)[C@H]2O)[C@@](C)(O)C[C@H](C)C(=O)[C@@H](C)[C@H](O)[C@@]1(C)O | . | ? | . | . | 0% | 0%[11.4 µM]
COc1cccc2[nH]c3c(N4CCCC(C)C4)ncnc3c12 (stereo not given) | ? | 62% | ? | . | -7% | 13µM*
CCn1c2ccccc2c2cc(C3C(C#N)=C(C)NC(C)=C3C#N)ccc21 | -12% | 25% | 23% | >57 | 9% | 0%
COc1ccc(C2/C(=C(/O)c3ccccc3)C(=O)C(=O)N2CCO)cc1 (stereo not given) | -8% | . | . | . | . | .
COc1cc(NC(=O)Nc2cccc(C(C)=O)c2)cc(OC)c1OC | 3% | -1% | -2% | >57 | 0% | -27%
O=C(O)CCCC(=O)NCCCc1ccccc1 | 2%[11.4 µM] | 4%[11.4 µM] | -13% | . | -6%[11 µM] | 2%
O=C(CCN1C(=O)c2ccccc2C1=O)Nc1ccc(-c2cn3ccsc3n2)cc1 | -9% | 11% | -14% | >57 | -4% | -14%
Cc1ccc(N=Cc2nc(-c3ccco3)oc2O)cc1 | -29% | 4% | -1% | ? | -2% | 16µM*
CCCCOc1cc(C[C@@H]2CNC(=O)N2)ccc1OC | -12%[25.6 µM] | -26% | ? | . | 0% | 1%
N#CC1=C(N)Oc2c(ccc3cccnc23)C1c1cccnc1 (stereo not given) | ? | -10% | 9% | ? | 32µM* | -13%
COc1ccccc1CNC(=O)Nc1cccs1 | 13µM* | . | . | . | . | .
CCn1c(N2CCN(S(=O)(=O)c3ccccc3C(F)(F)F)CC2)nc2ccccc21 | ? | 4% | 32µM* | >57 | -5% | 0%
Nc1cc(-c2ccncc2)c[nH]c1=O | 13µM* | 3%[25.6 µM] | -12% | . | -11%[26 µM] | -5%[25.5 µM]
Cc1ccc(C2C3=C(CC(C)(C)CC3=O)Nc3[nH]c(=S)[nH]c(=O)c32)cc1 (stereo not given) | 20µM* | 8% | 22% | >57 | -12% | 1%
COc1ccc(C(=O)Oc2ccc(C(C)=O)cc2)c(OC)c1 | -2% | 2% | 7% | . | 0% | 16µM*
O=C(NC1=NCCS1)C1COc2ccccc2O1 (stereo not given) | -7% | -4% | -9% | 4.3* | -8% | 2µM*
CNC(=O)c1cc2c(cn1)[nH]c1ccccc12 | 4% | ? | -16% | . | -5% | 25µM*!
CN1CCN(Cc2ccc(-c3ccc(Cl)cc3)o2)CC1 | -11% | -28% | 3% | . | -8% | -3%
CN(CC(=O)O)Cc1c(O)c(Cl)cc(Cl)c1Cl | 18%[11.4 µM] | 7%[11.4 µM] | 1%[11.5 µM] | . | -6%[11 µM] | -1%[11.4 µM]
C/C(CCN1CCc2nc(-c3ccccc3)c(-c3ccccc3)cc2C1)=N\O[C@@H](C)CN1CCCc2nc(C)c(C)cc21 | 6%[11.4 µM] | . | 3%[11.5 µM] | . | . | 0%[11.4 µM]
COc1ccc(-n2c(=O)c(CCc3ccccc3)nc3cnc(N4CCN(C)CC4)nc32)cc1 | -4% | 6% | -29% | . | -2% | -1%[11.4 µM]
Cc1ccc(C2NC(=O)c3c(sc4c3CCN(C)C4)N2)o1 (stereo not given) | 3.2µM* | i | ? | >11 | -11% | -13%
COc1ccc(C(=O)N2CCC3(CC2)CN(c2ccc(-c4ccccc4)cc2)C3)cc1 | -5% | 2% | ? | . | -2% | 2%[11.4 µM]
COCC(=O)N1CCC[C@@]2(CCN(c3ccccn3)C2)C1 | 0% | 11% | 4% | . | -3% | 0%[11.4 µM]
Cc1cc(C)n2nc3nc(N4CCCCC4)nc(-c4ccco4)c3c2n1 | 16µM* | 20µM* | 33% | >57 | ? | 0%
COc1cccc(Nc2nc(-c3sc(N)nc3C)cs2)c1 | -1% | 13µM* | ? | i | ? | -21%
CCCCCCCCCCCCCCCC(O)C(N)CO (stereo not given) | . | . | . | >26 | . | 2%[25.5 µM]
